This is an account of results in PubChem BioAssay AID372 (MTDP, 2006).

In general, inhibition refers to the percentage by which the read-out fell short of the control.

SMILES strings stand for the structures. In all, about 100,000 compounds went through this assay and about 770 (0.77%) were called active. Rule as the data show it: active = inhibition above about 50%; inactive = the rest. For the sample, actives were picked, then their nearest neighbours and some compounds at random.

This assay concerns the target Gag-Pol polyprotein (Human immunodeficiency virus type 1 group M subtype B (isolate HXB2)) (UniProt P04585). As to the kind of experiment: RNase H inhibition, HIV 1 Gag Pol polyprotein, FRET biochemical assay, screening (AID 372). Particulars: HIV-1 RT RNase H, FRET RNA/DNA substrate fluorescence; at 10 µM; hits give high values.
With `O=C1/C(=C\c2ccc(O)cc2)SC(=S)N1Cc1ccccc1`, the inhibition was 46% (inactive). With `Cc1ccccc1/C=N/NC(=O)c1cc(O)cc(O)c1` the figure was 2% (inactive); with `COc1ccc(-c2csc(/C(C#N)=C/Nc3ccc(S(=O)(=O)Nc4nccs4)cc3)n2)cc1`, 6% (inactive); with `O=C(Nc1ccc(NC(=O)c2ccc(Cl)cc2Cl)c(Cl)c1)c1ccccc1`, 3% (inactive). The figure for `O=C(Nc1ccc2oc(-c3cc(Br)ccc3Cl)nc2c1)c1ccc([N+](=O)[O-])o1` is 20% (inactive). The figure for `Cc1cc2nn(-c3ccccc3)nc2cc1NC(=O)c1ccc([N+](=O)[O-])cc1Cl` is 22% (inactive). As for `CCOc1cccc(N2C(=O)/C(=C/c3ccc(I)o3)C(=O)NC2=S)c1`, the inhibition is 39% (inactive). In the case of `C/C(=N\N1CCN(Cc2cccc3ccccc23)CC1)c1cccs1`, the inhibition was 19% (inactive).

Turning to `O=C(/C=C/c1ccccc1Cl)c1c(-c2ccccc2)c2cc(Br)ccc2[nH]c1=O`, the inhibition was 49% (inactive).

On to `O=C(Oc1ccc2oc(=O)sc2c1)c1ccccc1`, for which the inhibition was 6% (inactive).

Take `COc1ccc2oc(=O)c(-c3nnc(Nc4ccccc4C)s3)cc2c1`: the inhibition is 10% (inactive). `CC(Oc1ccc(/C=C2/SC(=O)NC2=O)cc1)C(=O)O` (stereo unspecified): the inhibition was 10% (inactive).

Regarding `Nc1ccc(-c2nc3cc(Cl)cc(Cl)c3o2)cc1`, the inhibition is 22% (inactive). With `Oc1ccc(/C=N/N=C/c2ccc(O)c(O)c2)cc1O` the figure was 69% (active); with `O=C(COc1ccccc1)Nc1ccc(-c2nc3cc(Cl)ccc3o2)cc1`, 23% (inactive). The figure for `N#Cc1c(-c2ccccc2)cc(-c2ccco2)c(C#N)c1N` is 18% (inactive); for `Cc1ccc(/C=C2/SC(=S)NC2=O)cc1[N+](=O)[O-]` it is 8% (inactive); for `COC(=O)c1c(NC(=O)c2c(F)c(F)c(F)c(F)c2F)sc2c1CCCCC2` it is 26% (inactive).

For `Cc1cc2nn(-c3ccc(Cl)cc3)nc2cc1NC(=O)c1ccccc1Br`, the inhibition was 52% (active). Turning to `COc1ccc(N(CC(=O)Nc2cccc(OC)c2)S(=O)(=O)c2ccc(C)cc2)cc1`, the inhibition was 16% (inactive). The figure for `Cc1ccc(-c2n[nH]c(=S)n2/N=C/c2cc(Br)ccc2O)cc1` is 15% (inactive); for `COc1ccc(-c2nnc(NC(C)=O)s2)cc1` it is 0% (inactive). The figure for `Nc1cccc(-c2nc3cc(Cl)cc(Cl)c3o2)c1` is 55% (active); for `Cc1ccc2cccc(OS(=O)(=O)c3cc(Cl)c(Cl)cc3Cl)c2n1` it is 43% (inactive); for `O=C1C2C3C=CC(CC3)C2C(=O)N1/N=C/c1ccc(O)cc1` (stereo unspecified) it is 0% (inactive).

Turning to `COc1ccc(S(=O)(=O)Oc2cccc(/C=C3\SC(=S)NC3=O)c2)cc1`, the inhibition was 20% (inactive). `CCOC(=O)C1=C(C)N=c2s/c(=C\c3cc(Br)c(OCc4ccccc4Cl)c(OC)c3)c(=O)n2C1c1ccccc1Cl` (stereo unspecified): the inhibition was 0% (inactive).

For the compound `O=C(Nc1nccs1)c1ccc(N2C(=O)c3ccc([N+](=O)[O-])cc3C2=O)cc1`, the inhibition is 31% (inactive). With `Cc1ccc2nc(-c3cccc(NC(=O)c4ccc5ccccc5c4)c3)oc2c1` the figure was 38% (inactive); with `Cc1ccc(SCC(=O)N2CCCC2)cc1`, 6% (inactive). Turning to `COc1cc(OC)cc(C(=O)Nc2ccc(N3CCN(C(=O)c4ccccc4)CC3)cc2)c1`, the inhibition was 31% (inactive).

As to `CCOC(=O)c1sc(N/N=C/c2ccccc2C(F)(F)F)nc1C`, the inhibition was 15% (inactive). The figure for `CC(/C=C/c1ccco1)=N/NC(=O)COc1cccc(Cl)c1` is 14% (inactive).

In the case of `O=C(Nc1cc(C(=O)Nc2ccccc2-c2ccccc2)cc(C(=O)Nc2ccccc2-c2ccccc2)c1)c1ccc([N+](=O)[O-])cc1`, the inhibition is 19% (inactive). The figure for `COc1ccc(NC(=O)C(=O)NCc2ccc(Cl)cc2)cc1` is 52% (active); for `O=C(Nc1ccc2nn(-c3ccccc3)nc2c1)c1ccc([N+](=O)[O-])cc1` it is 12% (inactive); for `O=C(NC(=S)Nc1ccc(O)c(-c2nc3ccccc3o2)c1)c1ccc([N+](=O)[O-])cc1` it is 9% (inactive). The figure for `Cc1oc2c(O)c(O)ccc2c(=O)c1-c1ccccc1Cl` is 52% (active); for `O=C1c2ccccc2CCC1C1(O)C(=O)Nc2ccc(Br)cc21` (stereo unspecified) it is 2% (inactive). The figure for `N/C(Cc1ccc([N+](=O)[O-])cc1)=N\OC(=O)c1ccc([N+](=O)[O-])cc1` is 6% (inactive). Turning to `Cc1cc([N+](=O)[O-])ccc1NC(=O)c1ccccc1`, the inhibition was 11% (inactive). `Clc1cccc(-c2ccc(/C=N/Nc3nc4ccccc4s3)o2)c1`: the inhibition is 4% (inactive). With `COc1cc(Cc2ccc(N/C=C/C(=O)c3ccc(Br)cc3)c(OC)c2)ccc1N/C=C/C(=O)c1ccc(Br)cc1` the figure was 25% (inactive); with `CCOC(=O)CNC1=C([N+](=O)[O-])C(=O)CC(C)(C)C1`, 0% (inactive). The figure for `Cc1csc(N/N=C/c2cccc(OCc3ccccc3)c2)n1` is 19% (inactive); for `CC(=O)C(=Nc1ccc(C)cc1C)NNc1cc(C(N)=O)c(Cl)cc1Cl` it is 70% (active). The figure for `N#C/C(=C\c1cc(Br)c(O)c(Br)c1)C(=O)Nc1ccccc1Br` is 14% (inactive). Consider `O=C(Nc1ccccc1NC(=O)c1ccccc1)c1ccccc1`, for which the inhibition was 0% (inactive). `Cc1ccccc1-c1nc2cc(NC(=O)c3ccc(C)c([N+](=O)[O-])c3)ccc2o1`: the inhibition is 41% (inactive).

In the case of `CCOc1ccc(N(CC(=O)Nc2c(C)cccc2C)S(C)(=O)=O)cc1`, the inhibition is 18% (inactive). With `CCCOC(=O)C1=C(C)NC2=C(C(=O)CCC2)C1c1cccc(O)c1` (stereo unspecified) the figure was 2% (inactive); with `O=C(N/N=C/c1cccc(Br)c1)C(=O)N1CCCC1`, 15% (inactive); with `O=C1C=CC(=O)N1c1ccc(-c2nc3ccc(N4C(=O)C=CC4=O)cc3[nH]2)cc1`, 14% (inactive). With `O=C1NC(=O)N(Cc2ccco2)C(=O)/C1=C\c1ccc(-c2ccc(Br)cc2)o1` the figure was 53% (active). With `CS(=O)(=O)N(CC(=O)Nc1cccc2ccccc12)c1cccc(Cl)c1` the figure was 10% (inactive). For `O=C(NC(=S)Nc1cccc(-c2nc3cc(Cl)ccc3o2)c1)c1ccc(F)cc1`, the inhibition is 57% (active). The figure for `Cc1nc2n(CC(=O)N3CCOCC3)c3ccccc3n2n1` is 1% (inactive). With `Cc1cc(NC(=O)c2ccc(-c3ccc(Cl)cc3)o2)ccc1NC(=O)c1ccco1` the figure was 11% (inactive).

Consider `O=C(CN(c1ccc([N+](=O)[O-])cc1)S(=O)(=O)c1ccccc1)NC1CC2CCC1C2` (stereo unspecified), for which the inhibition was 13% (inactive). Take `O=C1C(N2CCOCC2)=C/C(=N\S(=O)(=O)c2ccc(Cl)cc2)c2ccccc21`: the inhibition was 61% (active). With `O=C(O)c1ccc(Nc2ccnc3cc(Cl)ccc23)cc1` the figure was 3% (inactive); with `O=C(NN=C1CCCCC1)C(=O)Nc1ccc(F)cc1`, 8% (inactive).

As for `Cc1ccc2oc(-c3ccc(C)c(NC(=O)COc4ccccc4C)c3)nc2c1`, the inhibition was 44% (inactive). With `O=C(C[n+]1cccc(NC(=O)c2ccccc2)c1)c1ccc2c(c1)Cc1ccccc1-2` the figure was 24% (inactive); with `Cc1cccc(-n2c(C)cc(/C=C3/SC(=S)NC3=O)c2C)c1`, 56% (active). As for `COc1cc(/C=N/NC(=O)COc2ccc(Cl)cc2Br)cc(Br)c1O`, the inhibition is 24% (inactive). With `Cc1ccccc1N1C(=O)/C(=C\c2cn(CC(=O)Nc3ccccc3)c3ccccc23)C(=O)NC1=S` the figure was 26% (inactive); with `O=C(O)c1ccc(-c2cc(Cl)ccc2Cl)o1`, 0% (inactive). On to `O=C(NC(=S)Nc1ccc(-c2nc3ccccc3s2)cc1)c1ccc([N+](=O)[O-])cc1`, for which the inhibition was 38% (inactive). As to `COc1ccc(C(=O)NC(=S)Nc2ccc3oc(-c4ccccc4Cl)nc3c2)cc1OC`, the inhibition is 14% (inactive). `COc1ccc(-n2nc3cc(C)c(NC(=O)c4ccc(-c5ccc([N+](=O)[O-])cc5OC)o4)cc3n2)cc1`: the inhibition was 54% (active). Consider `O=C(Cc1ccc(Cl)cc1)Nc1ccc2oc(-c3ccc(Cl)cc3)nc2c1`, for which the inhibition was 29% (inactive). Take `COc1cc(/C=C/C(=O)c2c(-c3ccccc3)c3cc(Cl)ccc3[nH]c2=O)cc(OC)c1OC`: the inhibition was 3% (inactive). With `Cc1ccc(NCC(=O)N/N=C\c2ccccc2OCC(=O)O)cc1` the figure was 7% (inactive). With `Cc1nn(CC(=O)Nc2sc3c(c2C#N)CCCC3)c(C)c1[N+](=O)[O-]` the figure was 8% (inactive); with `O=C(COc1ccc([N+](=O)[O-])cc1)Nc1ccc2oc(-c3ccccc3Cl)nc2c1`, 53% (active).

`CN1c2ccccc2-c2ccccc2C12C=Cc1cc(Br)cc(Br)c1O2` (stereo unspecified): the inhibition is 17% (inactive). The figure for `CC(=O)c1ccc(NS(=O)(=O)c2cccc(S(=O)(=O)c3ccc(Cl)c(Cl)c3)c2)cc1` is 10% (inactive). Regarding `O=C(Nc1ccc2oc(-c3c(F)c(F)c(F)c(F)c3F)nc2c1)c1ccc(F)cc1`, the inhibition is 13% (inactive). The figure for `CCc1ccc2oc(-c3ccc(C)c(NC(=O)COc4ccc(Cl)cc4)c3)nc2c1` is 52% (active). On to `Cc1c(Cl)c(=O)oc2cc(OCc3ccc(Cl)cc3)ccc12`, for which the inhibition is 3% (inactive). As to `O=C(O)c1cc(Br)ccc1N=Cc1ccc2c(c1)OCO2`, the inhibition is 8% (inactive). With `O=C1NC(=S)N/C1=C\c1ccc(-c2cc([N+](=O)[O-])ccc2O)o1` the figure was 29% (inactive).

Turning to `Cc1cc(C)c(N2C(=O)c3ccc(-c4nc5ccccc5c(=O)o4)cc3C2=O)c(C)c1`, the inhibition is 54% (active). With `O=C(NN1C(=O)c2ccc(C(=O)c3ccc4c(c3)C(=O)N(NC(=O)c3ccncc3)C4=O)cc2C1=O)c1ccncc1` the figure was 0% (inactive).

As to `Cc1ccc(N2NC(=O)/C(=C/c3ccc(O)c([N+](=O)[O-])c3)C2=O)cc1`, the inhibition was 8% (inactive). For the compound `O=C(/C=C/c1cccc([N+](=O)[O-])c1)Nc1ccc2nn(-c3ccccc3)nc2c1`, the inhibition was 43% (inactive).

`COc1ccc(OCCOC(=O)Nc2ccc(Cl)c(Cl)c2)cc1`: the inhibition was 34% (inactive). With `Cc1sc(NC(=O)COc2ccc(Cl)cc2Cl)c(C(N)=O)c1C` the figure was 9% (inactive); with `CCOc1ccc(N2C(=O)NC(=O)/C(=C\c3ccc(I)o3)C2=O)cc1`, 5% (inactive). In the case of `O=C(NNC(=O)c1sc2ccccc2c1Cl)Nc1ccc(Cl)cc1`, the inhibition is 14% (inactive).
